These results are taken from article PMC7862700, “An all-to-all approach to the identification of sequence-specific readers for epigenetic DNA modifications on cytosine”.

Common to all, as to test: DAPPL (digital affinity profiling via proximity ligation, sequencing); 10 mM Tris-HCl pH 7.5, 50 mM NaCl, 1 mM DTT, 4% glycerol, room temperature, 30 min; GST-TFs on glutathione beads, 16-mer random dsDNA library, 0.1% formaldehyde crosslink after washing; high values mean tight binding
One assay has as its target T1, FEV (Homo sapiens, UniProt Q99581 1-238).
T1 sequence: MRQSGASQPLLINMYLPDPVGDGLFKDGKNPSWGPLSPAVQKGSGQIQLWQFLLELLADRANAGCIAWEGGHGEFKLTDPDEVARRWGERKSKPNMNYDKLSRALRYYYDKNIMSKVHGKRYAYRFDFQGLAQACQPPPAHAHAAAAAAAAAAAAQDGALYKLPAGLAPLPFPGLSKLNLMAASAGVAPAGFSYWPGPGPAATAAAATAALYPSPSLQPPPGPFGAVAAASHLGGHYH
To be noted: protein: recombinant; tags: N-terminal GST; dsDNA, one strand shown. The gist of the method: (§1)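 Binding signal is defined as a hexamer's read frequency for one factor over its frequency for the tag-only sample. To obtain reads, GST-fused human transcription factors were expressed in yeast, captured on glutathione beads, barcoded with DNA and pooled with that sample. Pools met 200 nmole of a 16-mer random double-stranded DNA library in Tris/NaCl/DTT/glycerol buffer for 30 min at room temperature before washing, 0.1% formaldehyde crosslinking, proximity ligation (BsaI/T4 ligase, 1 h, 37 °C), PCR and Illumina NextSeq500 sequencing.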

Another assay has as its target ETV5 (Homo sapiens, UniProt P41161 1-510). To be noted: protein: recombinant; tags: N-terminal GST; dsDNA, one strand shown. The essentials: as §1
The target in a further assay is HSF1 (Homo sapiens, UniProt Q00613 1-529). To be noted: protein: recombinant; tags: N-terminal GST; chain copies: 3; dsDNA, one strand shown. The gist of the method: as §1
Sequence of HSF1 (Q00613 whole entry): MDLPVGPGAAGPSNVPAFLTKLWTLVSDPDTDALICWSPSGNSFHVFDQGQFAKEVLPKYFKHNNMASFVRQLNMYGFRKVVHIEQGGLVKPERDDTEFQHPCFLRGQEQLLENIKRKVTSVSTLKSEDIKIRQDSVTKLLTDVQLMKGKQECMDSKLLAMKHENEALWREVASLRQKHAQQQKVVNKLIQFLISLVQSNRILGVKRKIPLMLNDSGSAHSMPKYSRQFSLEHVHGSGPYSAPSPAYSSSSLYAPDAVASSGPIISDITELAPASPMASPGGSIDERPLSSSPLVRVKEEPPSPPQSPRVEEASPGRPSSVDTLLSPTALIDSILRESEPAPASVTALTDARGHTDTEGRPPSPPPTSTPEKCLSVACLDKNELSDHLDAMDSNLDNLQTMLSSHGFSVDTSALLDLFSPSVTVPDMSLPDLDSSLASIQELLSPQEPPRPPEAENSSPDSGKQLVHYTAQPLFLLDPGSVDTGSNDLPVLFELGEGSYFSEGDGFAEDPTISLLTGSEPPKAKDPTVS
Another assay concerns the target T2, SPIC (Homo sapiens, UniProt Q8N5J4 1-248).
T2 sequence: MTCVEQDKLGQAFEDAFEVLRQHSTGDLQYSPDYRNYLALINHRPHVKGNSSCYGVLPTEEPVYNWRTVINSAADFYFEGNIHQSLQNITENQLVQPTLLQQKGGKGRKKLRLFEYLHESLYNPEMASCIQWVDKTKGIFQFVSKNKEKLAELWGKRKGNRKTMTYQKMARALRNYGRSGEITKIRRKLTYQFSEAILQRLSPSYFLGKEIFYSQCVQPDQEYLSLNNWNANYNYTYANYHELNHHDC
To be noted: protein: recombinant; tags: N-terminal GST; dsDNA, one strand shown. The essentials:
as §1

A further assay concerns the target ELF4 (Homo sapiens, UniProt Q99607 1-663). To be noted: protein: recombinant; tags: N-terminal GST; dsDNA, one strand shown. The gist of the method: as §1
The next assay has as its target T3, ELK4 (Homo sapiens, UniProt P28324-2 1-405).
T3 sequence: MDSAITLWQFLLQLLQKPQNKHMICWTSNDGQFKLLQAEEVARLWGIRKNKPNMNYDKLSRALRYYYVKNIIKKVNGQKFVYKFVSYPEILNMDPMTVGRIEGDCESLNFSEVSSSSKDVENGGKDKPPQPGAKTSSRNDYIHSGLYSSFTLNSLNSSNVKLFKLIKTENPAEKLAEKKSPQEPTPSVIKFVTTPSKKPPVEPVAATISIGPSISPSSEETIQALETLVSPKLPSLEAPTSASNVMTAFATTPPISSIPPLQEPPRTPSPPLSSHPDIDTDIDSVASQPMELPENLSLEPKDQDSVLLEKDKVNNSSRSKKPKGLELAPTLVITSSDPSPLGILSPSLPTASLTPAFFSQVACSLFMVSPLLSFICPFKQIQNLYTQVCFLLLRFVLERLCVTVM
The note with it: protein: recombinant; tags: N-terminal GST; dsDNA, one strand shown. The essentials: as §1

The next assay deals with T4, ETV2 (Homo sapiens, UniProt O00321 1-342).
T4 sequence: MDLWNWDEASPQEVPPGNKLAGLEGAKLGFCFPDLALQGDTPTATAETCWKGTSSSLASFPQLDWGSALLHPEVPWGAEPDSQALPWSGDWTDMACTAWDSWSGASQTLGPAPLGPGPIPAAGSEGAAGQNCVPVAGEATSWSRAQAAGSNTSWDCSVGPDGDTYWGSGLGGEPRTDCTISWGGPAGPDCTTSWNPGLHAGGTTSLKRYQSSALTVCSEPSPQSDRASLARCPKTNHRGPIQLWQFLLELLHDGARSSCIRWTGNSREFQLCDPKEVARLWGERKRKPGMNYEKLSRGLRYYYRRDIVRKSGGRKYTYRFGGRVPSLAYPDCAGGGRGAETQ
To be noted: protein: recombinant; tags: N-terminal GST; dsDNA, one strand shown. The gist of the method: as §1

The next assay addresses T5, ELF3 (Homo sapiens, UniProt P78545 1-371).
T5 sequence: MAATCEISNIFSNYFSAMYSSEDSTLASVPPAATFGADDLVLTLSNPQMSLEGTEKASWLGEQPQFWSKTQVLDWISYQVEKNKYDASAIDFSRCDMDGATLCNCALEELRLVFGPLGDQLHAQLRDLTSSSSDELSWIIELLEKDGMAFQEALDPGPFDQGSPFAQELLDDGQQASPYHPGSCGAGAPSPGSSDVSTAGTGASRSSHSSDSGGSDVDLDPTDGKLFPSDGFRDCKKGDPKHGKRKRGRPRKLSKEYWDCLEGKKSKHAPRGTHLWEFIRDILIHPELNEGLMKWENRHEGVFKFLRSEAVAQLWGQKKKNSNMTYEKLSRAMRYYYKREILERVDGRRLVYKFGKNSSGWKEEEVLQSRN
The note with it: protein: recombinant; tags: N-terminal GST; dsDNA, one strand shown. The gist of the method:
as §1

The next assay deals with CRX (Homo sapiens, UniProt O43186 1-299). To be noted: protein: recombinant; tags: N-terminal GST; dsDNA, one strand shown. The essentials:
as §1

The target of the next assay is ETV1 (Homo sapiens, UniProt P50549 1-477). To be noted: protein: recombinant; tags: N-terminal GST; dsDNA, one strand shown. The gist of the method: as §1
Sequence of ETV1 (P50549 whole entry): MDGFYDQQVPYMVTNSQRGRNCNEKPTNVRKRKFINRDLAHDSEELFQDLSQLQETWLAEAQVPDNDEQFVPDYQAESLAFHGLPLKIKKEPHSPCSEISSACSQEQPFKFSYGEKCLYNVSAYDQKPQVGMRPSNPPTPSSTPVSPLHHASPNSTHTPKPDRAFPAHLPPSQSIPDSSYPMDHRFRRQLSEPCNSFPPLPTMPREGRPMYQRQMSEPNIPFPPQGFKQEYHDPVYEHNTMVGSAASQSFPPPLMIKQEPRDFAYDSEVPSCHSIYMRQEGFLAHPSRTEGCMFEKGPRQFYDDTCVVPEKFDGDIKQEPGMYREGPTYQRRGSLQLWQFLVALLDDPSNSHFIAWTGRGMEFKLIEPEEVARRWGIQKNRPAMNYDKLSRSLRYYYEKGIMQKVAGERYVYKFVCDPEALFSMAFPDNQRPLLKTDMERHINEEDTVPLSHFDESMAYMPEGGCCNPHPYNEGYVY
The target of the next assay is T6, ERF (Homo sapiens, UniProt P50548 1-548).
T6 sequence: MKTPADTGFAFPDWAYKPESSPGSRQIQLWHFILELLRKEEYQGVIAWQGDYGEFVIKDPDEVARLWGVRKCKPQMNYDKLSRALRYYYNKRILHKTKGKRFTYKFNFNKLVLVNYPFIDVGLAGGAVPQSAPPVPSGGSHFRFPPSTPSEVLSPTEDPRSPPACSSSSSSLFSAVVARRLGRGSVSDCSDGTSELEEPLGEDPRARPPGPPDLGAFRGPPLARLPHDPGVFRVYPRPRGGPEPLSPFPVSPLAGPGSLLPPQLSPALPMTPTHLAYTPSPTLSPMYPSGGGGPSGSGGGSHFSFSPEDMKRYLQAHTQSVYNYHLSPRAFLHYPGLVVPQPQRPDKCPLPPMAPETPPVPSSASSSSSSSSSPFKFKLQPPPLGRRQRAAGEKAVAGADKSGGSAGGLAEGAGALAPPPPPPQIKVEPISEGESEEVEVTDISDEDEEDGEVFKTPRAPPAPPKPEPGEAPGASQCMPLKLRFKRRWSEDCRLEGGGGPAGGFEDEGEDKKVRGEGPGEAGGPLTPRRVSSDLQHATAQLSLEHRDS
To be noted: protein: recombinant; tags: N-terminal GST; dsDNA, one strand shown. The gist of the method:
as §1

A further assay addresses T7, ETV3L (Homo sapiens, UniProt Q6ZN32 1-361).
T7 sequence: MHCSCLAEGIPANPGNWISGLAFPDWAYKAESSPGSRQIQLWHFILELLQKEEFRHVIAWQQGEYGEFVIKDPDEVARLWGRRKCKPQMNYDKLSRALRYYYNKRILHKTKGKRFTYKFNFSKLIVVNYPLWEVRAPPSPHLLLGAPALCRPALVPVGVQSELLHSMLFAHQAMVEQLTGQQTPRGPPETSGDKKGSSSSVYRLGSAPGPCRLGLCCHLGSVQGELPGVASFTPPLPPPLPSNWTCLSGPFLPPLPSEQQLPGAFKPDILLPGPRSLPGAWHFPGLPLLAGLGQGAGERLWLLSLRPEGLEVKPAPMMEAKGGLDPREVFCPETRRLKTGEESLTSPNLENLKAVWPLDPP
To be noted: protein: recombinant; tags: N-terminal GST; dsDNA, one strand shown. The essentials: as §1

The target of another assay is T8, ETS2 (Homo sapiens, UniProt P15036 1-469).
T8 sequence: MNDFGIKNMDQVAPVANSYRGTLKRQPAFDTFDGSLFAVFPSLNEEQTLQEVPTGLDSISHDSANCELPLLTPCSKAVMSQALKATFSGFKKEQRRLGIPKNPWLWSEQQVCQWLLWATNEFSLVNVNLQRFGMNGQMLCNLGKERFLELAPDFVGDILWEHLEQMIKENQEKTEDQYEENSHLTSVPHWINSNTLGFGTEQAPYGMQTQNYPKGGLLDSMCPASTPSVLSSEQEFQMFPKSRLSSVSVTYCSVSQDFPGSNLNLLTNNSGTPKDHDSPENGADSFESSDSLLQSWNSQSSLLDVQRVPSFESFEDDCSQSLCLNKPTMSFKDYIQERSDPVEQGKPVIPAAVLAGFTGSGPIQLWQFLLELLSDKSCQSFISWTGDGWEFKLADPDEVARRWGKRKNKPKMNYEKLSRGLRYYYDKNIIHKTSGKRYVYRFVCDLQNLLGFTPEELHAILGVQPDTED
The note with it: protein: recombinant; tags: N-terminal GST; dsDNA, one strand shown. The essentials:
as §1

Another assay addresses T9, SPDEF (Homo sapiens, UniProt O95238 1-335).
T9 sequence: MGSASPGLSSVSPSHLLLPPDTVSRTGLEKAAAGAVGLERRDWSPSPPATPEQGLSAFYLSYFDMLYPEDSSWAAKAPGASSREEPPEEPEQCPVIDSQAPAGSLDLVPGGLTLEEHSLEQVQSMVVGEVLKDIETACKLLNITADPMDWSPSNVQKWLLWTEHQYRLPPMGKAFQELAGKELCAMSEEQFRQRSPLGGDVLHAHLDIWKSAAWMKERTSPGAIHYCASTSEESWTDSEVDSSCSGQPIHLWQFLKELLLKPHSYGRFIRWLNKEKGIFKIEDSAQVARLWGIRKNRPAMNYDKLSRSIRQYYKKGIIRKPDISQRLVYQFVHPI
To be noted: protein: recombinant; tags: N-terminal GST; dsDNA, one strand shown. The gist of the method:
as §1

For the next assay, the target named is T10, ETV7 (Homo sapiens, UniProt Q9Y603 1-341).
T10 sequence: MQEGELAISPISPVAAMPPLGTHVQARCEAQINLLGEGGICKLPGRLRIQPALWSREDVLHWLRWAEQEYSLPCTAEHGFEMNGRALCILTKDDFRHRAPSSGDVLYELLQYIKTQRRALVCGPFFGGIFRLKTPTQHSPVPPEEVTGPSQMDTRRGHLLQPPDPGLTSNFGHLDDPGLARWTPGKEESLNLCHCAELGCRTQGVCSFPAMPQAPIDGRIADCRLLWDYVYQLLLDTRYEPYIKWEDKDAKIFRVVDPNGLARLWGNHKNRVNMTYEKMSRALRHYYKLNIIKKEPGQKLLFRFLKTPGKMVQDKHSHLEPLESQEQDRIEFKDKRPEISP
To be noted: protein: recombinant; tags: N-terminal GST; dsDNA, one strand shown. The essentials: as §1

For the next assay, the target named is T11, ELF5 (Homo sapiens, UniProt Q9UKW6-2 1-255).
T11 sequence: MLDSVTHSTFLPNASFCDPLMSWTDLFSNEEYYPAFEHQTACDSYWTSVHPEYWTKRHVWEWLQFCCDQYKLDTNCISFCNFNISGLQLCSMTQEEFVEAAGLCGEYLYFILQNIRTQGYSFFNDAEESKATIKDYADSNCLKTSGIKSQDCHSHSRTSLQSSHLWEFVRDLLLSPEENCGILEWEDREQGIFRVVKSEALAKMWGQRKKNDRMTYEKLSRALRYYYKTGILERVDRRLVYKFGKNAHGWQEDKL
To be noted: protein: recombinant; tags: N-terminal GST; dsDNA, one strand shown. The gist of the method: as §1

Another assay concerns the target T12, ETV3 (Homo sapiens, UniProt P41162-2 1-143).
T12 sequence: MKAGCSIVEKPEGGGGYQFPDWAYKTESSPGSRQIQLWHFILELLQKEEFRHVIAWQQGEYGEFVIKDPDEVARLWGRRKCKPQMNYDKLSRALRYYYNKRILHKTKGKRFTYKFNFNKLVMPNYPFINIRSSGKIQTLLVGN
The note with it: protein: recombinant; tags: N-terminal GST; dsDNA, one strand shown. The gist of the method:
as §1

A further assay concerns the target ETV6 (Homo sapiens, UniProt P41212 1-452). To be noted: protein: recombinant; tags: N-terminal GST; dsDNA, one strand shown. The essentials:
as §1

Sequence of ETV5 (P41161 whole entry): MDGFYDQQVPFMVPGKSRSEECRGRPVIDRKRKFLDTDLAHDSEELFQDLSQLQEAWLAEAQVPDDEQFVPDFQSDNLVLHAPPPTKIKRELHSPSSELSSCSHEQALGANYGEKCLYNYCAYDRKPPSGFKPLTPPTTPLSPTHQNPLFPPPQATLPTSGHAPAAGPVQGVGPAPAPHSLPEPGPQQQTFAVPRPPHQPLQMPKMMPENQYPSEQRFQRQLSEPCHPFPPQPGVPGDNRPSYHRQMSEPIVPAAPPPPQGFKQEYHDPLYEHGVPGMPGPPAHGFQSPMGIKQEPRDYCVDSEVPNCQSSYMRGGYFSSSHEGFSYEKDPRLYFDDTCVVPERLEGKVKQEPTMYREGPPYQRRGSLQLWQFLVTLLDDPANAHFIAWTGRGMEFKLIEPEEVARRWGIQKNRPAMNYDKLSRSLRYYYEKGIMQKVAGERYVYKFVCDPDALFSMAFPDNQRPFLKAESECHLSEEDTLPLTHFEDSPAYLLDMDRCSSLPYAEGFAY
Sequence of ETV6 (P41212 whole entry): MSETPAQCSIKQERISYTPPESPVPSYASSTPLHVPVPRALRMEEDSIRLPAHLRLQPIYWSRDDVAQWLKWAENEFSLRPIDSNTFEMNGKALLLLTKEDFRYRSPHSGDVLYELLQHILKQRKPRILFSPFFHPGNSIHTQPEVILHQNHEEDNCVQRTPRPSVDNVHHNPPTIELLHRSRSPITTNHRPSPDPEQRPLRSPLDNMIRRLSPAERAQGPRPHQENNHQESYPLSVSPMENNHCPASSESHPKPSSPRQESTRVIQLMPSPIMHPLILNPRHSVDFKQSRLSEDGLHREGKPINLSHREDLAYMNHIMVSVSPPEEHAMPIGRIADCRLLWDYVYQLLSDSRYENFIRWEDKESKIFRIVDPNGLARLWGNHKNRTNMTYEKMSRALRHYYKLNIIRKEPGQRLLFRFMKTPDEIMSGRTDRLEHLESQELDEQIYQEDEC
Sequence of CRX (O43186 whole entry): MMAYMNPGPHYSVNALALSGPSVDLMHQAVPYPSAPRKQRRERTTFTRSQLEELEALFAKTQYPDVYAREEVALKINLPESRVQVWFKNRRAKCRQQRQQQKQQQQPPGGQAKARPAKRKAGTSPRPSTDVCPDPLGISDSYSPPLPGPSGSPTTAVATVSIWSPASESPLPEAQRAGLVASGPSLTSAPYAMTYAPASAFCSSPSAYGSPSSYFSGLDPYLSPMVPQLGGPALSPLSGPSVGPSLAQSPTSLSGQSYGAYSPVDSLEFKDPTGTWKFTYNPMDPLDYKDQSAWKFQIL
Sequence of ELF4 (Q99607 whole entry): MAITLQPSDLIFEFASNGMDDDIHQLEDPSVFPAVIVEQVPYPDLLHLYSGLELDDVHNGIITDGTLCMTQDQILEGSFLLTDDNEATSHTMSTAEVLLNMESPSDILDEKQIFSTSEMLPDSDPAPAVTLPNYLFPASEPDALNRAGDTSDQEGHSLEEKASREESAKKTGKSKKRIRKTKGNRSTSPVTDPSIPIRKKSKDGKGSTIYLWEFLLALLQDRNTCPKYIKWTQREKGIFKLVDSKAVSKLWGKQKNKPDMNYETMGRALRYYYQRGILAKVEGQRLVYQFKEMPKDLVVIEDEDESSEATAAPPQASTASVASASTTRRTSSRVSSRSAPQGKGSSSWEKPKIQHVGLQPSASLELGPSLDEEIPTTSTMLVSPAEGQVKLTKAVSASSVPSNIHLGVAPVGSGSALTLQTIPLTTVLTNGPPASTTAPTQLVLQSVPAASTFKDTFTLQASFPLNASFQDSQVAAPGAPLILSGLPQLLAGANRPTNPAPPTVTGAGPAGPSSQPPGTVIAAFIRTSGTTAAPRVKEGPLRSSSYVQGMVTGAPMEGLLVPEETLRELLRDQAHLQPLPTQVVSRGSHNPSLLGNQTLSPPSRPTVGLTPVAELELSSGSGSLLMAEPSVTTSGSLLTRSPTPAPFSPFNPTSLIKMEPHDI

Regarding CCCCCT, the binding signal is 1.18 fold enrichment (6-mer frequency, TF over GST control) in the assay with FEV; 1.29 fold enrichment (6-mer frequency, TF over GST control) with ETV5; 1.02 fold enrichment (6-mer frequency, TF over GST control) in the assay with HSF1; 1.31 fold enrichment (6-mer frequency, TF over GST control) with SPIC; 1.35 fold enrichment (6-mer frequency, TF over GST control) in the assay with ELF4; 1.58 fold enrichment (6-mer frequency, TF over GST control) with ELK4. Further, the binding signal with ETV2 was 1.17 fold enrichment (6-mer frequency, TF over GST control); in the assay with ELF3 it was 1.39 fold enrichment (6-mer frequency, TF over GST control); in the assay with CRX it was 1.07 fold enrichment (6-mer frequency, TF over GST control); in the assay with ETV1, 1.2 fold enrichment (6-mer frequency, TF over GST control); with ERF, 1.38 fold enrichment (6-mer frequency, TF over GST control); in the assay with ETV3L, 1.23 fold enrichment (6-mer frequency, TF over GST control). In addition, the binding signal in the assay with ETS2 was 1.14 fold enrichment (6-mer frequency, TF over GST control); with SPDEF, 1.05 fold enrichment (6-mer frequency, TF over GST control); in the assay with ETV7 it was 1.17 fold enrichment (6-mer frequency, TF over GST control); with ELF5, 1.37 fold enrichment (6-mer frequency, TF over GST control); in the assay with ETV3 it was 1.27 fold enrichment (6-mer frequency, TF over GST control); with ETV6 it was 1.15 fold enrichment (6-mer frequency, TF over GST control).
